12-LOX inh: blocks human arachidonate 12S-lipoxygenase. P18054. purified 12hLO, xylenol orange hydroperoxide absorbance. Potency, µM (doses to about 108 µM), most hits filed as inhibitors. actives 1.1% (n = 580,000). AID 1671190
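Purified human 12hLO (150 nM final) in 25 mM Hepes, 0.01% Triton X-100, pH 7.0 was preincubated 15 min at room temperature with compound. Then 40 uM arachidonic acid was added, 30 min. Hydroperoxide was read by Fe-XO absorbance ratio 573/405 nm.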
KCNH2 3.1 block: KCNH2 3.1 (human) potassium channel inhibition; U2OS KCNH2 3.1, thallium flux FluxOr; stronger effect = lower value; AID 720553; activity change, % (tested at about 1.8 µM); actives 0.95% (n = 340,000);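 active means maximum activity change below -70%; inconclusive means maximum activity change from -70% to -50%; inactive means maximum activity change above -50%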;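 further: thallium influx rate constant from kinetic fluorescence after stimulation buffer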
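Thallium flux via FluxOr fluorescence (Red40 quencher, 45 min loading) in U2OS cells virally expressing the KCNH2 3.1 isoform (1.77 x 10^8 /mL virus, overnight at 37 C). Rate constants from 2-min kinetic reads post-stimulation, normalised to positive and negative controls.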
KCNH2 WT inh: KCNH2 (human, wildtype) channel inhibition; actives 0.37% (n = 340,000); activity change, % at 1.84 µM; Q12809; U2OS, BacMam KCNH2, thallium flux FluxOr; stronger effect = lower value;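 active means maximum activity change below -70%; inconclusive means maximum activity change between -70% and -50%; inactive means maximum activity change above -50%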
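U2OS cells transduced with wild-type KCNH2 virus are loaded with FluxOr dye for 45 min, and thallium flux is measured in kinetic reads before and after stimulation buffer. Rate constants are normalized to DMSO controls.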
AT treatment: potential ataxia-telangiectasia treatments restoring KAP-1 phosphorylation | F2112 A-T fibroblasts, KAP-1 phosphorylation AlphaLISA; neocarzinostatin DNA damage 30 min before lysis | Potency, µM (doses to about 57.5 µM), most hits filed as activators | actives 0.19% (n = 320,000); further: nearly all actives have a fitted effect of over 45% in size
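hTERT-immortalized A-T patient fibroblasts (F2112), 500 cells/well in OPTI-MEM, 1% FBS, got compounds for 60 min, then NCS for 30 min at 37C. Lysates were then assayed for phospho-KAP-1 by AlphaLISA (anti-pKAP1 donor, anti-KAP1 acceptor beads), 6 hr at 25C.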
A number is an active result; - = inactive; ? = inconclusive; . = no result given; [ ] = dose if it differs, or a comment. Shown are actives, neighbours in structure and some others; about 1.8% of the full set was active somewhere. Unless noted, the call rests on the fitted dose curve; in most records, active means well fitted curve in the direction sought with a large enough effect; inconclusive means small, poorly fitted or top-dose-only effect, or another doubt; inactive means no such curve, though single readings can be large; an effect the other way counts as inactive or inconclusive.

SMILES	12-LOX inh	KCNH2 3.1 block	KCNH2 WT inh	AT treatment
CNc1c(NC(=O)Nc2ccc(F)cc2)c(=O)oc2ccccc12	10µM	.	.	.
C/C=C(\C)C(=O)OC1Cc2c(ccc3ccc(=O)oc23)OC1(C)C (centres undefined)	-	.	.	.
Clc1ccccc1C1Cn2cnc(-c3nc(-c4ccccc4)no3)c2CO1 (centres undefined)	-	.	.	.
O=C1C(CSCc2ccccc2)NC(=S)N1c1ccccc1 (centres undefined)	-	-	-	35.5µM
COc1ccc(C(=O)/C=C/c2ccc(-c3ccc(OC)cc3)o2)cc1	0.316µM	.	.	.
S=c1sscc1-c1ccccc1	5.6µM	-	-	.
O=C(NC1CCCC1)C1CCCN1C(=O)Nc1ccccc1 (centres undefined)	-	-87	-	-
CCn1nc(C)c(CN2CCC(n3nccc3NC(=O)c3ccccc3OC)CC2)c1C	-	-	-	-
O=C(N[C@@H]1CN(Cc2cc(F)cc(F)c2)C[C@H]1CO)c1ccccc1	-	.	.	.
CSC(=NC#N)N1CCN(c2ccc([N+](=O)[O-])cc2)CC1	?	-78.5	-	-
Cc1ccc(-c2cc(C(=O)N3CCCC3)c3ccccc3n2)s1	?	-	-	20µM
CC(=O)N1CCCN(Cc2nc3c(n2Cc2ccccc2)C(=O)N(Cc2cccc(Cl)c2)CCN3)CC1	-	.	.	.
Cn1c(CN2CCN(c3ccc(NS(C)(=O)=O)cc3Cl)CC2)nc2ccccc21	-	.	.	.
CCc1c(C)sc(NC(=O)C2c3ccccc3Oc3ccccc32)c1C#N	-	.	.	.
COc1ccc(C(=O)Oc2cc(/C=N/NC(N)=S)ccc2OC)cc1	32µM	-	-	-
O=C(Cc1ccccc1)Nc1ccccc1N1CCN(c2ccccc2)CC1	?	-70.3	-	-
COc1cccc(CNC(=O)CC2CCN(C(=O)c3ccc4nc(-c5ccccc5)oc4c3)CC2)c1	-	.	.	.
COc1ccc(-n2nc(C)c([C@@H]3C=C[C@@H](NC(=O)Nc4cccc(C#N)c4)C3)c2C)cc1	-	.	.	.
C#CCOCCOCCOCCNc1nc(N2CCN(C(=O)Cn3cc(CC(C)O)nn3)CC2)nc(N2CCN(C(=O)[C@H](CCCCN)n3cc(CCC(=O)O)nn3)CC2)n1 (some centres undefined)	15.8µM	-	-	-
NC(=O)[C@H]1CC2(CC(c3cccc(NC(=O)COc4ccc(Cl)cc4)c3)=NO2)CN1C(=O)c1ccc(Cl)cc1 (some centres undefined)	?	-91	-	-
COC(=O)C1=CN(C(C)C)C=C(C(=O)OC)C1c1cccc(OC)c1	-	-	-	-
Cc1noc([C@@H]2CN(C(=O)CCc3ccccc3)C[C@H]2CO)n1	-	.	.	.
Cc1cccc(C(=O)N2CCCCCCNC(=O)[C@@H]3C[C@@H](C(=O)N4CCc5ccccc5C4)C[C@@H]32)c1	-	.	.	.
COc1ccc(Cn2c(C3CCN(C(=O)c4ccc(C)s4)CC3)n[nH]c2=O)cc1	-	.	.	.
O=c1cc(CN2CCCCC2c2ccccn2)[nH]c2ccc(F)cc12 (centres undefined)	7.94µM	.	.	.
SMILES	12-LOX inh	KCNH2 3.1 block	KCNH2 WT inh	AT treatment
CSc1nc2ccccc2nc1N(C)S(=O)(=O)c1ccc(C)cc1	-	-	-	1.1µM
CNc1nc(-c2ccc(NC(C)=O)cc2F)cs1	31.6µM	.	.	.
N#Cc1c(O)c2c(-c3ccc(-c4ccccc4O)cc3)csc2[nH]c1=O	24µM	.	.	.
CCCOc1ccc(Cc2nn3c(=O)/c(=C/c4ccco4)sc3nc2=O)cc1	?	-	-	-
Cc1ccc(Cc2c(-c3ccccc3)nc3ccc(Br)cn23)cc1	6.31µM	-	-	.
Cc1nc2ccc(Cl)cc2cc1C(=O)N1CCN(CC(=O)N2CCCCCC2)CC1	-	.	.	.
FC(F)(F)c1ccccc1-c1nc(NCc2cccnc2)c2ccccc2n1	45µM	.	.	.
COc1ccc(-c2cc(C(=O)N3CCCC3)c3ccccc3n2)c(OC)c1	18µM	.	.	.
COc1cc(C2C(C(=O)c3ccc(C)o3)=C(O)C(=O)N2c2cc(C)on2)ccc1OCc1ccccc1 (centres undefined)	?	-	-	-
N#C/C(=N\Nc1cc(Cl)cc(Cl)c1)c1nnc2n1CCCCC2	15.8µM	-	-	-
Cc1ccc(-n2ncc3c(Nc4ccccc4)ncnc32)cc1	-	.	.	.
Cc1ccccc1-c1noc(-c2ccc(NC(C)c3cnn(C)c3)nc2)n1 (centres undefined)	-	.	.	.
COc1cc(CNC(=O)[C@@H]2C[C@@H](c3cccc(C(F)(F)F)c3)N(C)C2)cc(OC)c1	-	.	.	.
O=CN1CCN(C(=O)Cc2ccc(Cl)cc2)CC1	-	-	-	.
CCOC(=O)C1(CCc2ccccc2)CCN(Cc2ccc(OC)cc2)CC1	-	-111.4	-136.3	-
O=c1[nH]c(=S)[nH]c2c1C(c1ccc(Br)cc1)c1c([nH]c(=S)[nH]c1=O)O2	5.01µM	-	-	-
C=CCN(C(=O)CSc1nc2ccsc2c(=O)n1Cc1ccccn1)c1ccccc1	-	-90.8	-	-
CC(C)Sc1nc2ccccc2n1CC(=O)NCc1ccc2c(c1)OCO2	-	-	-	-
O=[N+]([O-])c1ccccc1C(=Nc1ccccc1)c1c(O)cc(O)cc1O	45µM	-	-	.
Clc1ccc(C2Nc3cccc4cccc(c34)N2)cc1	4.5µM	-	-	-
c1ccc2oc(-c3ccn[nH]3)cc2c1	-	-	-	-
COc1cc(/C=N/n2c(-c3ccccc3)n[nH]c2=S)ccc1O	?	-	-	-
Cc1ccc(-c2cc(C(=O)NCc3ccco3)c3ccccc3n2)o1	-	-	-	-
CSCCC(NC(=O)c1ccc(Cl)c([N+](=O)[O-])c1)C(=O)N1CCN(C/C=C/c2ccccc2)CC1 (centres undefined)	-	-97	-	-
CCOC(=O)c1cc(S(=O)(=O)Nc2ccc3c(c2)OCCO3)[nH]n1	11.2µM	.	.	.
SMILES	12-LOX inh	KCNH2 3.1 block	KCNH2 WT inh	AT treatment
Cn1c(-c2sc3ccccc3c2Cl)n[nH]c1=S	14µM	-	-	-
O=[N+]([O-])c1ccc(COc2ccc(CN3CCOCC3)cc2)cc1	-	-	-	.
COc1cc(NC(=O)c2cc3ccccc3o2)ccc1NC(=O)c1ccco1	-	-81.5	-	-
O=C(c1ccc(Cl)cc1)[C@@H]1[C@H]2C(=O)[C@@H]3OC[C@@H](O3)[C@@H]12	-	.	.	.
C[n+]1c(-c2ccccc2)cc2c(=Cc3ccc([N+](=O)[O-])cc3)c3ccccc3n21	15.8µM	.	-	.
O=C(N/N=C/c1cc(Br)ccc1O)C(=O)Nc1ccccc1OC(F)(F)C(F)F	-	-	-263	-
O=C(CCc1c[nH]c2ccccc12)Nc1nnc(C2CCCCC2)s1	-	.	.	.
C#Cc1ccc(CN2CCN(CCc3ccccc3)C(CCO)C2)cc1 (centres undefined)	-	-73.5	-	-
Cc1ccc(S(=O)(=O)N(C(=O)c2ccco2)c2cc3sc(=O)oc3c3ccccc23)cc1	28.2µM	-	-	-
COc1ccc(N2CCN(CC(O)COc3ccc(F)cc3)CC2)cc1 (centres undefined)	?	-	-	-
CCOC(=O)C1(CC2CC2)CCN(Cc2cc(Cl)c(O)c(OC)c2)CC1	-	-	-	-
CC(C)CCN1CCN(Cc2nc3ccccc3s2)CC1CCO (centres undefined)	-	-	-	-

Assay outcomes: PubChem, National Center for Advancing Translational Sciences (NCATS)
